Among all 87,000 compounds or so, about 360 (0.41%) were called active. Rule as the data show it: active = cytotoxicity above about 50%; inactive = the rest. Many of the other results were omitted from the sample, so actives are more common in it than they were.

This experiment is described as follows: cytotoxicity in HT1080 fibrosarcoma cells, cell-based, fluorescence readout (AID 620).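 Also: cells exposed to compound overnight then 4 h with Alamar Blue; 0% = vehicle DMSO and 100% = killing control.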 The following applies: HT1080 viability, at 10 µM, stronger effect = higher value.
Consider `Cc1nnc(N2C(=O)C(O)=C(C(=O)c3ccco3)C2c2ccc(C(C)C)cc2)s1` (configuration not stated), for which the cytotoxicity was -3.4% (inactive). In the case of `Cc1ccc(Nc2cc(C)nn2-c2nc(C)cc(C)n2)cc1` it was -13.7% (inactive). In the case of `COC(=O)CNC(=O)[C@@]1(C)C=C[C@@H](Cc2ccccc2)N1C(=O)OC` it was 89.9% (active); in that of `COc1cccc(N2CCN(C(=O)c3[nH]c(C)c(C(C)=O)c3C)CC2)c1`, 51% (active). In the case of `Cc1cc(C)cc(C(=O)N2CC(C)OC(C)C2)c1` (configuration not stated), the cytotoxicity is -14.9% (inactive). With `Cc1nc2ccc(NC(=O)Cc3ccsc3)cc2s1` the figure was -7.3% (inactive); with `COc1ccc(NC(=O)CCN2CCCCC2)cc1`, 9% (inactive); with `CCN1CCCC1CNC(=O)CN1C(=O)COc2ccc(C)cc21` (configuration not stated), -4.1% (inactive). With `Clc1cccc(-c2nnc(SC/C=C/c3ccccc3)n2Cc2ccco2)c1` the figure was -0.5% (inactive); with `Cc1noc(C)c1CSc1nc2ccccc2c(=O)n1-c1ccc(Cl)cc1`, -2.7% (inactive); with `CC1=CC(C)(C)N(S(=O)(=O)c2ccc(F)cc2)c2ccccc21`, 34.7% (inactive). As to `Cc1cc2c(c(C)nn2-c2ccccc2)c(=O)o1`, the cytotoxicity is -11.4% (inactive). With `CO/N=C\C(=N\Nc1ccc(OC)cc1)C(=O)c1ccccc1` the figure was -0.7% (inactive); with `COc1ccc(-n2c(Cc3cccn3C)nnc2SCC(=O)N2CCCc3ccccc32)cc1`, 0.6% (inactive). In the case of `Cc1cc(C(=O)CSc2nnc(-c3ccccc3F)o2)c(C)n1Cc1cccs1` it was -6.5% (inactive); in that of `Cc1ccc(-c2noc(CCCN3C(=O)c4ccccc4C3=O)n2)cc1`, -3.5% (inactive). With `O=C(Nc1ccc(N2CCOCC2)cc1)c1cc2ccccc2o1` the figure was 1.6% (inactive); with `CC(C)CNC(=O)C1CCN(c2ccc(S(=O)(=O)N3CCOCC3)cc2Cl)CC1`, -20.4% (inactive); with `COc1ccc2nc(-c3cccc(N)c3)[nH]c2c1`, 33.4% (inactive).

Regarding `CCOC(=O)c1[nH]c(C)c(C(=O)c2ccc(C)cc2)c1C`, the cytotoxicity is 59.5% (active). In the case of `CCCSc1nnc(Sc2nnnn2-c2ccccc2)s1` it was 60% (active); in that of `O=C(Nc1nc(-c2cc(Cl)sc2Cl)cs1)c1cccs1`, -0.1% (inactive). In the case of `COc1ccc(C2=NOC(C(=O)NCc3ccc(F)cc3)C2)cc1OC` (configuration not stated), the cytotoxicity is 57.2% (active). With `COc1ccc(CNC(=O)CSc2nc(-c3ccccc3)cc(-c3cccs3)c2C#N)cc1` the figure was -13.6% (inactive). In the case of `CCN(CC)CC(=O)c1c[nH]c2ccccc12` it was 3.6% (inactive); in that of `O=C(CSc1nnc(-c2ccccn2)n1Cc1ccccc1)Nc1ccc2c(c1)OCO2`, 3.3% (inactive). With `COc1ccccc1Oc1ccc(S(=O)(=O)N2CCOCC2)cc1S(=O)(=O)N1CCOCC1` the figure was -0.3% (inactive).

These data come from PubChem BioAssay AID620 (Sanford-Burnham Center for Chemical Genomics, 2007).
